# Compound activity from PubChem.
# Compounds with a hit are over-represented: about 6.8% of the library has one in this group of screens.
# T cruzi growth-1: blocks T. cruzi growth in NIH3T3 culture; T. cruzi beta-gal in NIH3T3, GalScreen luminescence, 90 h; inhibition, % at 8.34 µM; hit rate 5.9% among 77,000; AID 624255;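 active = mean inhibition above about 93%, with at least 55% of replicates each passing it, limit read from the data, passing the limit was not always enough; inconclusive = only one of those two conditions holds; inactive = neither condition holds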
# C diff growth: blocks growth of Clostridium difficile | Clostridium difficile clinical isolate growth, OD600, 24 h; stronger effect = lower value | growth activity, negative = inhibition, % at 16 µg/mL (by protocol) | hit rate 0.25% among 86,000 | AID 1259249;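 active = mean growth activity at or below -80% and every replicate also at or below -80%; inconclusive = mean at or below -80% but some replicate above -80%; inactive = mean growth activity above -80%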;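 also: 0% = DMSO wells and -100% = levofloxacin 16 µg/mL wells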
# Pf Dd2 growth: P. falciparum Dd2 growth inhibition. SYBR Green, 72 h; stronger effect = lower value. activity change, % at 10 µM. hit rate 2.3% among 94,000. AID 1159554; in the data active = activity change below about -80%; inconclusive = no clear call, values can overlap the other calls
# T cruzi growth-2: blocks T. cruzi growth in NIH3T3 host cells; shares compounds with T cruzi growth-1; T. cruzi beta-gal in NIH3T3, GalScreen luminescence, 90 h; inhibition, % at 8.35 µM; hit rate 72% among 5,600;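 active = mean replicate inhibition above about 95% and at least 55% of replicates individually reaching it, limit read from the data; inconclusive = only one of the two criteria is met; inactive = neither criterion is met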
# T cruzi growth-3: Trypanosoma cruzi proliferation inhibition | T. cruzi beta-gal in NIH3T3, GalScreen luminescence, 90 h | inhibition, % at 2.09 µM | hit rate 21% among 5,600 | AID 651740 | shares compounds with T cruzi growth-1;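 active = mean inhibition above about 95%, with at least 55% of replicates also reaching it, limit read from the data; inconclusive = meets just one of the two conditions; inactive = meets neither condition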;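 also: plate controls were neutral control median for no effect and positive control median for full effect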
# NIH3T3 tox: NIH/3T3 (mouse) viability loss | shares compounds with T cruzi growth-1 | NIH/3T3 viability, CellTiter-Glo ATP luminescence, 90 h | cytotoxicity (signal decrease), % at 8.35 µM | hit rate 14% among 5,600 | AID 651742;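 active = mean signal decrease across replicates above about 35% based on untreated-well scatter, with enough replicates individually passing, limit read from the data; inconclusive = no rule stated though some were filed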;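 also: 0% = median of neutral control wells and 100% = median of positive control wells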
# NIH3T3 tox 2: NIH/3T3 (mouse) viability loss; hit rate 56% among 5,600; NIH/3T3 viability, CellTiter-Glo ATP luminescence, 90 h; inhibition, % at 24.9 µM; shares compounds with T cruzi growth-1; AID 651744;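 active = mean loss of cell viability signal at or above a set limit, and enough replicates individually reaching it; inconclusive = meets only the mean limit or only the replicate share; inactive = meets neither condition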;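 also: 0% = median of neutral control wells and 100% = median of positive control wells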
# Active calls of the source: *; u = inconclusive; x = not tested or not shown.
SMILES,T cruzi growth-1,C diff growth,Pf Dd2 growth,T cruzi growth-2,T cruzi growth-3,NIH3T3 tox,NIH3T3 tox 2
C[C@H]1CCCCO[C@H](CN(C)C(=O)CCCN(C)C)[C@@H](C)CN([C@@H](C)CO)C(=O)c2cc(NC(=O)NC3CCCCC3)ccc2O1,40.7,-0.1,16.1,x,x,x,x
COc1ccc(CN(C)C[C@H]2Oc3ccc(NC(=O)Nc4cccc5ccccc45)cc3C(=O)N([C@@H](C)CO)C[C@H]2C)cc1,62.3,29.9,3.5,x,x,x,x
CCCC#Cc1ccc([C@H]2[C@@H](C#N)N(C(=O)C3CC3)[C@@H]2CO)cc1,u,12.7,-26.1,102.7*,86.4,-28.8,15.4
CCS(=O)(=O)N1CCCCN2[C@H](CO)[C@H](c3ccc(-c4ccccc4F)cc3)[C@H]2C1,99.5*,-12.0,-33.3,95.6*,55.1,9.3,60.6*
CC(C)C[C@H]1COCc2cn(nn2)CC[C@H](Cc2ccccc2)C(=O)N1,x,3.8,x,x,x,x,x
COc1ccccc1C#Cc1ccc([C@@H]2[C@H](CO)N3CCCCN(C(=O)C4CCC4)C[C@@H]23)cc1,86.9,21.4,-14.8,x,x,x,x
CN(C)C(=O)C[C@@H]1CC[C@H](NC(=O)Nc2cccc(F)c2)[C@@H](CO)O1,x,0.2,17.2,x,x,x,x
C[C@H]1CN([C@@H](C)CO)S(=O)(=O)c2ccc(C#CC3CC3)cc2O[C@H]1CN(C)C(=O)Nc1cc(F)ccc1F,120.8*,x,-71.0,108.5*,83.3,16.6,11.6
COc1ccccc1CNC(=O)C[C@H]1C[C@@H]2c3cc(NC(=O)NC4CCCC4)ccc3O[C@@H]2[C@@H](CO)O1,109.0*,3.7,0.5,28.9,22.7,-1.5,-1.6
C[C@H](CO)N1C[C@H](C)[C@H](CN(C)C(=O)Nc2ccc(C(F)(F)F)cc2)OCCCC[C@H](C)Oc2ccc(NS(=O)(=O)c3cccs3)cc2C1=O,96.7*,2.8,-19.8,96.8*,105.0*,-1.9,1.1
Cc1ccccc1-c1ccc([C@@H]2[C@H](CO)N3CCCCN(C(=O)Nc4ccc(F)cc4)C[C@@H]23)cc1,102.6*,-99.2*,-25.4,92.3,106.9*,116.7*,102.6*
CC(=O)N(C)C[C@H]1Oc2cc(C#Cc3ccccn3)ccc2S(=O)(=O)N([C@@H](C)CO)C[C@H]1C,-40.7,-3.8,9.0,x,x,x,x
O=C(C[C@@H]1C=C[C@@H](NC(=O)C2CC2)[C@H](CO)O1)NCc1ccncc1,x,4.8,11.8,x,x,x,x
COc1cccc(-c2ccc3n(c2=O)C[C@H]2[C@H](CO)[C@@H](C(=O)NCC4CC4)N(C(C)=O)[C@@H]32)c1,1.5,-0.8,x,x,x,x,x
C[C@H]1CN([C@@H](C)CO)C(=O)c2cc(C#CCN(C)C)cnc2O[C@H]1CN(C)Cc1ccc(-c2ccccc2)cc1,78.7,16.3,x,x,x,x,x
Cc1ccc(S(=O)(=O)NCC[C@H]2CC[C@@H](NC(=O)c3cccnc3)[C@@H](CO)O2)cc1,-19.6,2.8,13.0,x,x,x,x
C[C@H](CO)N1C[C@H](C)[C@H](CN(C)C(=O)C2CCCCC2)Oc2cc(Br)ccc2S1(=O)=O,29.5,7.5,-3.6,x,x,x,x
C[C@@H]1CN([C@@H](C)CO)C(=O)c2cccc(NC(=O)c3ccncc3)c2O[C@H]1CN(C)C(=O)Nc1ccc(C(F)(F)F)cc1,7.4,1.9,-5.8,x,x,x,x
C[C@@H]1CCCCO[C@H](CN(C)C(=O)NC2CCCCC2)[C@@H](C)CN([C@@H](C)CO)C(=O)c2cc(NS(=O)(=O)c3ccccc3)ccc2O1,94.0,-8.6,-51.3,x,x,x,x
N#C[C@@H]1[C@H](c2ccc(C3=CCCCC3)cc2)[C@H](CO)N1S(=O)(=O)c1ccccc1,89.9,5.9,-14.2,x,x,x,x
N#C[C@@H]1[C@@H](c2ccccc2)[C@H](CO)N1C(=O)Cc1ccccc1,100.4*,-3.8,16.6,43.8,5.2,-21.7,-8.8
N#C[C@@H]1[C@H](c2ccccc2)[C@@H](CO)N1C(=O)Cc1ccccc1,109.5*,-0.3,12.8,6.1,-7.4,-6.5,0.5
O=C(CN1CCOCC1)NCC[C@@H]1CC[C@@H](NC(=O)c2ccc3c(c2)OCO3)[C@H](CO)O1,-22.5,x,17.7,x,x,x,x
C#CCN1[C@H](/C=C/C2CC2)[C@H](Cc2ccccc2)OC(=O)[C@@H]1Cc1ccccc1,x,-6.9,x,x,x,x,x
O=C(C1CC1)N1CCCCN2[C@H](CO)[C@H](c3ccc(C#CC4CC4)cc3)[C@H]2C1,81.7,-7.5,-1.9,x,x,x,x
SMILES,T cruzi growth-1,C diff growth,Pf Dd2 growth,T cruzi growth-2,T cruzi growth-3,NIH3T3 tox,NIH3T3 tox 2
C[C@@H]1CCCCO[C@H](CN(C)C(=O)c2ccccc2)[C@@H](C)CN([C@H](C)CO)C(=O)c2cc(NC(=O)Nc3ccc4c(c3)OCO4)ccc2O1,23.2,14.1,5.7,x,x,x,x
CN1c2ccc(-c3cccc(F)c3)cc2[C@@H]2[C@@H](CCN2S(=O)(=O)c2cccc(F)c2)[C@H]1CO,75.3,4.8,14.4,x,x,x,x
C[C@@H]1CN([C@@H](C)CO)C(=O)c2cc(NS(=O)(=O)c3cccs3)ccc2O[C@H]1CN(C)Cc1ccc(C(=O)Nc2ccccc2N)cc1,107.9*,x,-57.4,96.6*,62.7,4.0,5.2
C[C@@H]1CCCCO[C@H](CN(C)Cc2ccc(C(F)(F)F)cc2)[C@H](C)CN([C@@H](C)CO)C(=O)c2cc(NC(=O)Nc3ccc(F)cc3)ccc2O1,99.7*,x,-79.6,u,116.9*,17.6,29.7*
COc1ccc2c3c([nH]c2c1)[C@@H](CO)N(Cc1nccs1)CC31CCN(Cc2ccncc2)CC1,x,8.2,-65.2,x,x,x,x
CCCC(=O)Nc1ccc2c(c1)C(=O)N(C)[C@@H]1CC[C@@H](CC(=O)NCC(F)(F)F)O[C@H]1CO2,9.1,-1.6,0.3,x,x,x,x
C[C@H]1CN([C@@H](C)CO)C(=O)Cc2cc(NC(=O)Cc3cn(C)c4ccccc34)ccc2O[C@@H]1CN(C)Cc1ccc(C(=O)Nc2ccccc2N)cc1,84.2,-1.2,-57.6,x,x,x,x
COc1cccc(CN2CCCCN3[C@H](CO)[C@@H](c4ccc(C#Cc5cccnc5)cc4)[C@@H]3C2)c1,116.3*,0.7,-77.4,104.2*,61.9,18.5,104.5*
O=C(N[C@H]1CC[C@@H](CCNC(=O)C2CC2)O[C@@H]1CO)c1ccccn1,x,0.6,x,x,x,x,x
CCCC#Cc1cnc2c(c1)C(=O)N([C@@H](C)CO)C[C@@H](C)[C@@H](CN(C)S(=O)(=O)c1cccc(OC)c1)O2,88.3,4.6,17.8,x,x,x,x
